Measurements reported in PubChem BioAssay (NCATS).
Where “and” joins values, the source holds several entries; their conditions need not be identical. Equal values may be shown once. Values without a mark were called inactive. Inconclusive results are not listed. A call without a number means that no potency is given here. Calls of active or inactive are those of the source. Unless noted, the call rests on the fitted dose curve; in most records, active means well fitted curve in the direction sought with a large enough effect; inconclusive means small, poorly fitted or top-dose-only effect, or another doubt; inactive means no such curve, though single readings can be large; an effect the other way counts as inactive or inconclusive.

Key:
[1] = Cell Viability - BJ (AID 421; calls by dose curve;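 further: potency means the concentration at half of the fitted maximal effect; cells exposed to compound for 40 hours at 37 °C before readout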); conditions: BJ fibroblast viability, qHTS
Summary of the method: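 Luminescent ATP signal (CellTiter-Glo, 20 min at room temperature) served as the read-out of viable BJ cells after 40 hours of compound treatment. Responses were scaled between DMSO and 100 uM tamoxifen, and AC50 values were obtained by Hill modeling.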

[2] = Cell Viability - MRC5 (AID 434; calls by dose curve;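 further: potency means the concentration at half of the fitted maximal effect; cells exposed to compound for 40 hours at 37 °C; potency reflects cytotoxicity seen as loss of intracellular ATP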); conditions: MRC5 lung fibroblast viability, qHTS
Summary of the method: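 qHTS cytotoxicity in human lung fibroblast MRC5 cells; 40 hr treatment, 37 °C; cellular ATP by luciferase luminescence; DMSO = 0%, 100 uM tamoxifen = 100% inhibition; Hill-fit AC50.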

[3] = Cellular Toxicity (caspase-3) HepG2 (AID 654); conditions: HepG2 caspase-3 activation, luminescence; series mostly up to 92.2 µM; further: potency means the concentration at half of the fitted maximal effect;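 on caspase-3 activation: cells exposed to compound for 16 hours before reading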
Summary of the method: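 Cells plated 5 hr at 37 °C, compound added, incubated 16 hr at 37 °C. Caspase-Glo 3/7 reagent followed, 20 min at room temperature, then luminescence read. Activation scored as signal increase; AC50 from Hill fit.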

[4] = Cellular Toxicity (caspase-3) BJ (AID 658); conditions: BJ fibroblasts, luminescence; Potency: caspase-3 activation; series mostly up to 91.7 µM
Summary of the method: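 Readout: Caspase-Glo 3/7 luminescence increase in BJ cells after 16 hr treatment at 37 °C. Staurosporine and tamoxifen served as positive controls; AC50 values came from Hill modelling of data normalized to DMSO and 10 uM staurosporine.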

[5] = Cellular Toxicity (caspase-3) MRC-5 (AID 659); conditions: MRC-5 cells, luminescence, normalized: DMSO 0%, 10 µM staurosporine 100%; series mostly up to 91.7 µM
Summary of the method: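 Concentration-dependent caspase 3/7 activation is measured in human normal lung fibroblasts (MRC-5) following 16-hour treatment. AC50 values come from standard Hill-equation modeling of luminescence normalized to DMSO and 10 uM staurosporine.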

[6] = Cellular Toxicity (caspase-3) Renal Proximal Tubule (AID 667); conditions: renal proximal tubule cells, primary cells freshly taken from rat; Potency: caspase-3 activation; series mostly up to 91.7 µM;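 further: cells exposed to compound for 16 hours at 37 °C before detection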; further: potency means the concentration at half of the fitted maximal effect
Summary of the method: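 Primary rat proximal tubule cells, 1000/well, 5 h plating at 37 °C, then compound 16 h at 37 °C. Caspase-Glo 3/7 reagent, 1 h RT, luminescence. Normalized to DMSO (basal) and 10 uM staurosporine (100%); Hill-fit AC50.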

[7] = Cell Viability - LYMP1-003 - Assay at 24 hr (AID 963); conditions: LYMP1-003 lymphoblastoid cell viability; series mostly up to 92.2 µM; further: potency means the concentration at half of the fitted maximal effect
Summary of the method: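 Cells seeded at 2500/well, 5 hr at 37 C; compounds added; 24 hr at 37 C; CellTiter-Glo added, 30 min room temperature; luminescence read. Decrease in ATP taken as cytotoxicity, AC50 from Hill modelling.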

[8] = Cell Viability - LYMP2-026 (AID 989); conditions: LYMP2-026 lymphoblastoid cell viability, qHTS; series mostly up to 92.2 µM;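 further: cells exposed to compound for 24 h at 37 °C; nearly all actives have a fitted effect of over 50% in size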; further: potency means the concentration at half of the fitted maximal effect
Summary of the method: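 Luminescent ATP signal (CellTiter-Glo, 30 min room temperature) measures viable lymphoblastoid cells after 24 hr compound treatment at 37 C. Decreased ATP reflects acute toxicity; AC50 values come from Hill-equation modeling.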

[9] = Cell Viability - LYMP1-002 - Assay at 24 hr (AID 993); conditions: LYMP1-002 lymphoblastoid cells viability; series mostly up to 92.2 µM; further: potency means the concentration at half of the fitted maximal effect
Summary of the method: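 Cells plated 2500/well, 5 hr 37 C; compounds added, 24 hr 37 C; CellTiter-Glo added, 30 min RT; luminescence read. Tetraoctylammonium bromide positive control. Hill-equation AC50.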

[10] = qHTS Assay for Identification of Small Molecule Inducers of Hypoxia Response (AID 2120; active means well fitted curve in the direction sought with a large enough effect in the signal ratio, with a control signal flat, not every such curve was filed as active; the % refers to the signal ratio; further: potency means the concentration at half of the fitted maximal effect); conditions: hypoxia response reporter cells, beta-lactamase ratio readout; series mostly up to 104 µM
Summary of the method: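 ME-180 HRE-bla cells plated in Opti-MEM/0.5% dialyzed FBS, rested 4-5 h, then dosed with compound titrations by pin tool. After 17 h at 37 degrees C, CCF4 dye loaded 2.5 h at RT; 460/530 nm ratio gave %Activity and AC50.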

[11] = biological target: Peroxisome proliferator-activated receptor alpha (Homo sapiens) (UniProt Q07869); assay: qHTS assay for small molecule agonists of the peroxisome proliferator-activated receptor alpha (PPARalpha) signaling pathway (AID 651778); conditions: PathHunter PPARalpha complementation, chemiluminescence, 6 h; max response: hits give high values
Summary of the method: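 Chemiluminescence from complemented enzyme reported PPARalpha activation in cells after 6 hr of compound treatment at 37 C. The detection reagent was incubated for 60 min at room temperature, and compounds were scored as agonists.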

[12] = qHTS assay for cell viability of the p53RE-bla HCT-116 cell line (AID 743292); conditions: p53RE-bla HCT-116 viability, ATP luminescence, 16 h; series mostly up to 95 µM; further: nearly all actives have a fitted effect of over 55% in size; further: potency means the concentration at half of the fitted maximal effect
Summary of the method: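 Viability of compound-treated p53RE-bla HCT-116 cells is taken from ATP-dependent luciferase luminescence. Treatment lasts 16 h at 37 C after a 5 h settling period; detection follows 30 min at room temperature.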

[13] = Cellular Toxicity (caspase-3) Jurkat (AID 655); conditions: Jurkat caspase-3 activation, luminescence; caspase-3 activation: at 92.2 µM (top of the series), DMSO = 0%, tamoxifen = 100%;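 further: cells exposed to compound for 16 h at 37 °C before reading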
Summary of the method: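 Jurkat cells (5000/well) in complete medium were treated with compounds for 16 hr at 37 °C, then Caspase-Glo 3/7 luminescence was read after 20 min at room temperature. Data normalized to DMSO (basal) and 100 uM tamoxifen (100%); AC50 from Hill fit.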

[14] = Cellular Toxicity (caspase-3) SHSY5Y (AID 657); conditions: SH-SY5Y caspase-3 activation; series mostly up to 91.7 µM
Summary of the method: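 SH-SY5Y human neuroblastoma cells (1500/well) were treated with compounds for 16 h at 37 °C, then Caspase-Glo 3/7 luminescence was read after 1 h at room temperature. Data normalized to DMSO and 10 uM staurosporine; AC50 from Hill fits.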

[15] = Cellular Toxicity (caspase-3) SK-N-SH (AID 661); conditions: SK-N-SH caspase-3 activation, qHTS, DMSO as zero, staurosporine as full; series mostly up to 91.7 µM
Summary of the method: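 Human neuroblastoma SK-N-SH, 1500 cells/well, 5 hr pre-incubation, then compound 16 hr, 37 °C. Caspase-Glo 3/7 reagent, 1 hr RT, luminescence. Norm. to DMSO/10 uM staurosporine; Hill-fit AC50.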

[16] = Cellular Toxicity (caspase-3) Hek293 (AID 664); conditions: HEK293 caspase-3 activation, DMSO = 0%, 100 µM tamoxifen = 100%; at 92.2 µM (top of the series);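 further: cells exposed to compound for 16 h at 37 °C before readout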
Summary of the method: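 Cells plated, 5 hr at 37 °C; compounds added; 16 hr at 37 °C; Caspase-Glo 3/7 reagent, 20 min RT; luminescence read. Activation expressed relative to DMSO and 100 uM tamoxifen, AC50 by Hill model.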

[17] = MultiTox-Fluor Cytotoxicity Assay - LYMP1-001 - Dead Cells (AID 946); conditions: LYMP1-001 lymphoblastoid cells, dead-cell protease fluorescence; series mostly up to 92.2 µM; further: potency means the concentration at half of the fitted maximal effect
Summary of the method: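 AC50 from Hill fit of concentration-response; data normalized to DMSO (basal) and 15 uM tetraoctylammonium bromide (100%). LYMP1-001 lymphoblastoid cells, 2500/well, 16 hr compound at 37 C; dead-cell protease fluorescence, Ex/Em 485/520.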

[18] = Cellular Toxicity (caspase-3) Mesangial (AID 660); conditions: mesangial cells, normalized: DMSO 0%, 100 µM tamoxifen 100%; series mostly up to 91.7 µM;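 further: combined caspase 3 and 7 activity read by Caspase-Glo luminescence; cells exposed to compound for 16 h before the caspase read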
Summary of the method: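 Mesangial cells, 1000/well, 5 h settle at 37 °C; compound 16 h, 37 °C; Caspase-Glo 3/7 reagent 20 min RT; luminescence. Norm.: DMSO = 0%, tamoxifen 100 uM = 100%. AC50, Hill fit.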

[19] = Cell Viability - LYMP1-002 - Assay at 16 hr (AID 948); conditions: LYMP1-002 lymphoblastoid cell viability; series mostly up to 92.2 µM
Summary of the method: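 Human lymphoblastoid cells (LYMP1-002), 2500/well, were preincubated 5 hr at 37 C, then exposed to compounds for 16 hr at 37 C in complete medium. Cellular ATP was read by CellTiter-Glo luminescence after 30 min at room temperature; AC50 from Hill fits.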

[20] = MultiTox-Fluor Cytotoxicity Assay - LYMP1-002 - Live Cells (AID 955); conditions: LYMP1-002 lymphoblastoid live-cell protease fluorescence viability; series mostly up to 46.1 µM
Summary of the method: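 Read-out is live-cell protease activity (cell-permeant GF-AFC substrate, fluorescence Ex/Em=405/510), where a decrease indicates acute toxicity. Human lymphoblastoid cells were treated 16 hours at 37 C in a concentration series, and AC50 values came from standard Hill modelling.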

Peroxisome proliferator-activated receptor alpha (Homo sapiens), sequence (Q07869 whole entry, looked up): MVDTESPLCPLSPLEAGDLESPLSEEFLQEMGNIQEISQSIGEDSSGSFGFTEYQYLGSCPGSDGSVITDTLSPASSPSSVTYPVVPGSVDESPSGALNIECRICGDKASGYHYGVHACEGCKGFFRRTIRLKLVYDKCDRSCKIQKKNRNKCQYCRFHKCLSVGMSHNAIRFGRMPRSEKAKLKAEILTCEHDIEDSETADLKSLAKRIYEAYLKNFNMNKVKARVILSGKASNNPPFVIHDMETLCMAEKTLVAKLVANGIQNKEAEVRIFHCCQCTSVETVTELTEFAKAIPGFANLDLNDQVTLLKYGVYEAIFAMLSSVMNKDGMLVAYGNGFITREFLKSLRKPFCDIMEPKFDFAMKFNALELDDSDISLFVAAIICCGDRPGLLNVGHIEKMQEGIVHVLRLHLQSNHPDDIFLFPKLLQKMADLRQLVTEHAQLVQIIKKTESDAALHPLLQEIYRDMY

SMILES	Potency [1]	Potency [2]	Potency [3]	Potency [4]	outcome [5]	Potency [6]	Potency [7]	Potency [8]	Potency [9]	Potency [10]	max response [11]	Potency [12]	Potency [13]	Potency [14]	outcome [15]	caspase-3 activation [16] [%]	Potency [17]	outcome [18]	Potency [19]	outcome [20]
CC1=C(/C=C/C(C)=C/C=C/C(C)=C/C=O)C(C)(C)CCC1	35.2 µM (active)	33.4 µM (active)	63.1 µM (active)	inactive	inactive	31.6 µM (active)	50.1 µM (active)	50.1 µM (active)	50.1 µM (active)	inactive	-2.8%	50.1 µM (active)								
CC/C=C/C/C=C/C/C=C/CCCCCCCC(=O)OCC	> 92 µM	> 92 µM	inactive	inactive	inactive	inactive	inactive	50.1 µM (active)		inactive	19.5%	inactive	inactive	inactive	inactive	7.96	inactive			
Cc1cc2nc(N)sc2cc1C	> 92 µM	> 92 µM	inactive	inactive	inactive		inactive	inactive	inactive	inactive	-4.39%	inactive	inactive	inactive	inactive	-7.89	inactive	inactive	inactive	inactive
CCN(CC)c1ccc(N)cc1			inactive	inactive	inactive	inactive	inactive	inactive	inactive	inactive	-0.774%	inactive	inactive		inactive	18.6		inactive	inactive	
Cc1c2ccccc2c(C)c2c1ccc1ccccc12	13.8 µM (active)	17.9 µM (active)	inactive	inactive	inactive	inactive	inactive	inactive	inactive	44.7 µM (active)	2.82% and -0.29%	inactive	inactive	inactive	inactive	2.33		inactive	inactive	inactive
CN(C)c1ccc(C(=N)c2ccc(N(C)C)cc2)cc1			inactive	inactive	inactive	inactive	inactive		inactive	inactive	-0.198%	inactive				7.49	39.8 µM (active)	inactive		
Cc1cc(-c2ccc(N=Nc3cc(S(=O)(=O)O)c4ccccc4c3N)c(C)c2)ccc1N=Nc1cc(S(=O)(=O)O)c2ccccc2c1N		> 92 µM	inactive	inactive	inactive	inactive	inactive	inactive	inactive	inactive	-11.9%		inactive	inactive	inactive	-4.55	inactive	inactive		inactive
